Measured values published in PubChem BioAssay (NCI).
This is part of a sample that, as a whole, favours compounds with a hit. Of some 79,000 tested, about 15% had one in any assay. Values without a mark were called inactive. The source made the active and inactive calls. Rule as the data show it: active = growth inhibition above about 70%; inactive = the rest.

Legend:
[1] = NCI Yeast Anticancer Drug Screen. Data for the rad50 strain (AID 155);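 also: 0% = growth of vehicle-only cultures of the same strain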; details: S. cerevisiae rad50 strain growth inhibition; at 50.0 µM; hits give high values
In short: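 Yeast carrying a defined DNA repair defect were exposed to test compounds, and growth was compared with vehicle-treated controls to give percent inhibition.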

[2] = NCI Yeast Anticancer Drug Screen. Data for the mec2-1 strain (AID 157); details: S. cerevisiae mec2-1 strain, at 50.0 µM, hits give high values
In short: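 Growth inhibition is read against vehicle-treated controls after compound exposure of the mec2-1 yeast strain, which is defective in DNA damage repair or cell cycle control.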

[3] = NCI Yeast Anticancer Drug Screen. Data for the sgs1 mgt1 strain (AID 161);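 also: 0% = growth of cultures given vehicle only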; details: S. cerevisiae sgs1 mgt1 strain, at 50.0 µM, hits give high values
In short: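 Yeast cells carrying a defined DNA-repair defect were exposed to test compounds. Growth inhibition was measured relative to vehicle-treated controls.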

[4] = NCI Yeast Anticancer Drug Screen. Data for the cln2 rad14 strain (AID 165);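 also: 0% = growth equal to vehicle treated cultures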; details: S. cerevisiae cln2 rad14 strain, at 50.0 µM, hits give high values
In short: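 Growth inhibition, relative to vehicle-treated controls, is the read-out. The test organism is a yeast strain with defined genetic alterations, cln2 rad14.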

[5] = NCI Yeast Anticancer Drug Screen. Data for the bub3 strain (AID 167); details: S. cerevisiae bub3 mutant strain, at 50.0 µM, hits give high values
In short: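 Compounds were applied to a genetically altered yeast strain carrying a cell-cycle control defect. Growth inhibition was scored against vehicle-treated controls.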

[6] = NCI Yeast Anticancer Drug Screen. Data for the mlh1 rad18 strain (AID 175); details: S. cerevisiae mlh1 rad18 strain growth inhibition; at 50.0 µM; hits give high values
In short: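 Cells of a genetically altered yeast strain, deficient in DNA damage repair, were treated with compound. Their growth was then compared with that of vehicle-treated cultures to give inhibition.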

Compound | growth inhibition [1] | growth inhibition [2] | growth inhibition [3] | growth inhibition [4] | growth inhibition [5] | growth inhibition [6]
Cc1cc(O)c2c(c1)OC(C)(C)C1=C2CC(C)CC1 (stereo not drawn) | -6.4% | 10.8% | -1.05% | -52.8% | -16.1% | -21.9%
CN(C)C(=O)Oc1ccc(C2CCCN2C)cn1 (stereo not drawn) | 3.95% | 5.45% | 3.75% | -13.1% | -6% | -22.7%
CC(C)/C=C/C1(C(C)C)C(=O)NC(=O)NC1=O | 19.5% | 9.5% | -4.85% | 14.1% | 3.9% | 3.1%
C=CCCCCCCCCC(=O)Nc1ccc(Cl)cc1C(=O)c1ccccc1 | -2.3% | 0% | 4.3% | 28.2% | -7.95% | 13.8%
COc1ccc(CC(N)c2ccc(OC)cc2)cc1 (stereo not drawn) | -50% | 0.8% | -40% | -24.8% | -11.3% | -2.4%
COC(=O)c1cncn1C(C)c1cccc2ccccc12 (stereo not drawn) | 90.7% (active) | 91% (active) | 79.2% (active) | 59% | 88.2% (active) | 89.3% (active)
CC12CC/C(=C3/C=CC(=O)S3)C=C1CCC1C2CCC2(C)C(O)CCC12 (stereo not drawn) | 23.9% | -5.55% | 4.95% | 10.3% | -19.6% | 15.8%
O=C(O)C(O)CO.[Pb] (stereo not drawn) | -1.95% | 0.35% | -2.5% | 12.4% | -15.7% | 9.85%
COc1ccc(C=C(C#N)C#N)cc1OC | -2.8% | -8.15% | -1.95% | -24.2% | -1.3% | -0.25%
N=c1nc(N)n2c(N)nc(=N)n12 | 19.9% | 12.7% | -1.55% | 4.05% | -1.75% | 2.45%
COc1ccc(N)cc1OC | -2.15% | 1.35% | -4.8% | -12.2% | 6.7% | -5.4%
Cc1ccc(C(=O)CN)cc1 | 10.4% | 0.05% | -1.35% | 4% | 3.45% | -9.5%
C(=C\C1CC2CCCN2O1)/c1ccccc1 (stereo not drawn) | 39.9% | -20.5% | 15.2% | -23.4% | 2.45% | 11.2%
Cc1c[nH]c2c1C13CC1CN(C(=O)c1cc4cc(NC(=O)c5cc6ccccc6o5)ccc4[nH]1)C3=CC2=O (stereo not drawn) | 84.9% (active) | 91.4% (active) | 90.3% (active) | 88.2% (active) | 90.2% (active) | 89% (active)
[O-][Cl+3]([O-])([O-])O.[O-][n+]1c2ccccc2nc2ccccc21.[Zn+2] | 58.1% | 36.1% | 18.6% | 14.8% | 28.3% | 41.5%
[Cl][Co][Br].[NH-]CC[NH-].[NH-]CC[NH-] | -12.7% | 3.95% | 13.9% | -42.1% | 36.4% | 21.2%
C1=C[N-]c2c3c(ccc2=C1)=CC=C[N-]3.C1=C[N-]c2c3c(ccc2=C1)=CC=C[N-]3.C1=C[N-]c2c3c(ccc2=C1)=CC=C[N-]3.[Co+3].[O-][Cl+3]([O-])([O-])O | -8.95% | -16.4% | -22.8% | -26.1% | -1.15% | 8.2%
COc1ccc2c(c[n+](C)c3c4cc5c(cc4ccc23)OCO5)c1OC | 0.2% | -6.25% | 5.6% | 14% | -6.5% | 0.6%
C/C(CCl)=N/NC1=NC(C)(CCC2(C)N=C(N/N=C(/C)CCl)SP2(=O)NC23CC4CC(CC(C4)C2)C3)P(=O)(NC23CC4CC(CC(C4)C2)C3)S1 (stereo not drawn) | -9.25% | 1.15% | 16.8% | -21.8% | -19.5% | -28.8%

Compound | growth inhibition [1] | growth inhibition [2] | growth inhibition [3] | growth inhibition [4] | growth inhibition [5] | growth inhibition [6]
CN(C)C(=O)NC(O)C(Cl)(Cl)Cl (stereo not drawn) | -20.4% | -8.35% | -5.45% | -21.1% | -4.25% | 19.1%
CC1=CC2OC3CC4OC(=O)/C=C/C=C/C(=O)OCC/C(C)=C/C(=O)OCC2(CC1O)C4(C)C31CO1 (stereo not drawn) | 92.3% (active) | 93.6% (active) | 93% (active) | 91.7% (active) | 91.8% (active) | 90.9% (active)
S=[As](c1ccc(-c2ccccc2)cc1)(c1ccc(-c2ccccc2)cc1)c1ccc(-c2ccccc2)cc1 | -10.7% | -5.55% | -39.5% | -19.6% | -13.6% | -18.2%
CCCCCCCCCCNP(=O)(Oc1ccccc1)Oc1ccccc1 | -21.8% | 4.05% | -16.4% | -24.5% | -4.75% | -23.9%
C[Si](C)(C)[C@@]1([Se]c2ccccc2)CC[C@@H]1C(=O)c1ccccc1 | -11.6% | -26.4% | -26.4% | -18.2% | -27.4% | -23.9%
CCN(CC)CC(O)c1ccc(Br)cc1 (stereo not drawn) | 0.85% | -20.1% | -0.25% | -3.55% | 2.65% | 5.7%
O=C=Nc1ccc(Br)cc1 | 25.6% | 11.6% | 15.8% | -17.2% | 23.9% | 29.4%
O=C(N/N=C/c1cc(Cl)cc(Cl)c1[O-])c1ccccc1O.O=C(N/N=C/c1cc(Cl)cc(Cl)c1[O-])c1ccccc1O.[Cu+2] | -6.05% | -16.2% | -17.8% | -38.2% | -12.7% | 12.3%
Clc1cccc2ccccc12 | 7.8% | -12.2% | 0.1% | 14.1% | 3.4% | 16.1%
CC(=O)OC(C)(C)/C=C/C(=O)[C@](C)(O)[C@H]1[C@H](O)C[C@@]2(C)[C@@H]3CC=C4[C@@H](C=C(O)C(=O)C4(C)C)[C@]3(C)C(=O)C[C@]12C | -4.6% | -36.5% | -14.6% | -10.8% | -15.7% | -16.1%
Cc1cc(NC(=O)/C=C/c2ccc([N+](=O)[O-])cc2Cl)ccc1S(=O)(=O)F | -30.5% | -8.5% | -5.6% | -17.4% | 2.85% | -32.5%
C[C@]12CC[C@H](OC(=O)Cc3ccc(N(CCCl)CCCl)cc3)CC1CC[C@@H]1C2CC[C@]2(C)NC(=O)CCC12 (stereo partly drawn) | 0.1% | -5.65% | 15.9% | 15.2% | 3.65% | 18.1%
CCOP(=S)(NCCCOC)OCC | 0.25% | 5.8% | 12.3% | -32.4% | 22.6% | 2.4%
Nc1cccnc1 | -29.1% | -35.5% | 23.8% | -1.55% | -23.6% | -5.65%
O=C1CCC(=O)N1c1ccc([As](=O)(O)O)cc1 | -2.55% | -9.15% | 13.2% | -28.1% | 0.6% | -16.9%
CC1=C(C)CN(CCc2c[nH]c3ccccc23)C(C#N)C1 (stereo not drawn) | 0.6% | 2.3% | 3.95% | 60.5% | 11.9% | 12.5%
CCOP(O)(=S)OCC.[Sm] | 1.65% | -14.6% | -7.65% | -43.1% | -17.9% | -15.8%
O=[N+]([O-])c1ccc(N=Nc2ccc(N(CCCl)CCCl)cc2)cc1 | -4.8% | 14.1% | -1.25% | -14.9% | 5% | 23.5%
Nc1ccc([As](=O)(O)O)cc1C(=O)O | -16.3% | -18.8% | -6.7% | -11% | 7.2% | -2.3%
